Among the data in PubChem BioAssay are inhibition and cell count values, retold here.

Activity calls are given as the source filed them.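 The calls were made as follows: active = inhibition above 20% together with a positive visual image hit; inconclusive = visual image hit but inhibition not above 20%; inactive = no visual image hit.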

This assay can be described thus: inhibitors of TNFa-induced NFkB p65 translocation, primary screen, imaging, HUVEC, MLSMR starter and 10KST1 sets (AID 438).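 Also: compound added about 3h40 before a 20 min TNFalpha stimulation.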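 As to inhibition: signal is the nuclear over cytoplasmic p65 intensity ratio per well.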 The note with it: HUVEC TNFa-induced p65 nuclear translocation; cell count: measured here: nuclei count (cytotoxicity indicator), at 2.08 µM unless noted; inhibition: at 2 µM, stronger effect = higher value unless noted.
As a reminder, the inhibition is the change of the read-out against control, counted positive when it falls. On to `COc1ccc(C2SCC(=O)Nc3c2c(=O)[nH]n3C2CCCCCC2)cc1OC` (stereo unspecified), for which the inhibition was 21% (inactive) and the cell count came to 316.
In the same order, the values of `Cc1cnn(C2CCN(C)CC2)c1N` are -7.4% (inactive) and 791.
Turning to `O=C1CC(N2CCC(n3c(=O)[nH]c4ccccc43)CC2)C(=O)N1c1ccc(F)cc1` (stereo unspecified), the inhibition is 3.6% (inactive) and the cell count was found to be 366.
`CCNc1ccc(P(=S)(N(C)C)N(C)C)cc1`: the cell count amounted to 441 and the inhibition is 16.7% (inactive).
For `c1ccc(C2NCc3ccccc3-n3cccc32)cc1` (stereo unspecified) the same measures were 704 and -11% (inactive).
`CC(=O)Nc1ccc(OC(=O)c2ccccc2N)cc1`: the cell count is 292 and the inhibition was -3.4% (inactive).
Regarding `CCOCC(=O)NC1CCSC1=O` (stereo unspecified), the cell count was 342 and the inhibition was -5% (inactive).
As for `CN1CCN(c2nc3ccccc3c(=O)n2-c2ccccc2)CC1`, the inhibition was -2.3% (inactive) and the cell count was determined as 568.
For `O=c1[nH]c(=O)n(CCc2ccc(F)cc2)c(O)c1C=NCCCn1ccnc1`, the inhibition was 2.2% (inactive) and the cell count is 544.
Take `CCOc1c(P(=S)(N(C)C)N(C)C)c(C)nn1-c1ccccc1`: the inhibition is -5.2% (inactive) and the cell count stood at 305.
For `O=C(CN1C2CCC1CC(O)(c1cccnc1)C2)Nc1ccc2c(c1)OCO2` (stereo unspecified), the cell count amounted to 414 and the inhibition is 7.5% (inactive).
With `CCN1CCN(C(=O)COc2cc(=O)n(CC)c3ccccc23)CC1`, the inhibition was 0% (inactive) and the cell count turned out to be 357.
Turning to `O=C(O)C1(c2ccc(Cl)cc2)CCC1`, the cell count turned out to be 433 and the inhibition was 7.5% (inactive).
Regarding `Cc1cccc(C2=NCC(=O)N(CC(=O)NCc3ccco3)c3sc4c(c32)CCCC4)c1`, the inhibition is 14.7% (inactive) and the cell count worked out at 291.
In the same order, the values of `CP(C)(=O)CCC(=O)O` are -7.5% (inactive) and 347.
As to `CN(C)CCc1nc2ccccc2c(=O)n1-c1ccccc1`, the cell count is 241 and the inhibition is -2.3% (inactive).
On to `CCC(=NCC1CCCO1)c1c(O)n(Cc2ccccc2)c(=O)[nH]c1=O` (stereo unspecified), for which the inhibition was -6% (inactive) and the cell count was 707.
Regarding `CCCCCCOc1ccc(CN2CCN(C)CC2)cc1`, the inhibition was -5% (inactive) and the cell count was 302.
In the case of `CCOC(=O)C1SC2(C(F)F)CC1(O)c1c(c(OC)c3occc3c1OC)O2` (stereo unspecified), the inhibition is -5.1% (inactive) and the cell count was 665.
On to `Cc1ccc(C(=O)C2CN3CCC2CC3)cc1` (stereo unspecified), for which the cell count was 882 and the inhibition was -7.3% (inactive).
Consider `C=CCn1c(O)c(C(C)=NCCCO)c(=O)[nH]c1=O`, for which the cell count worked out at 631 and the inhibition was 5.7% (inactive).
Take `CC1CCC(C(=O)NC(C(=O)N2CCC3(CC2)OCCO3)C(C)C)CC1` (stereo unspecified): the inhibition is 3.4% (inactive) and the cell count came to 251.
In the same order, the values of `CCCCNC(=O)c1c(N)n(CCCOC)c2nc3ccccc3nc12` are 14.6% (inactive) and 447.
On to `O=C1CC(c2ccccc2)CC(O)=C1C=NCCN1CCN(C(=O)Cc2ccccc2)CC1` (stereo unspecified), for which the cell count is 450 and the inhibition is 2.9% (inactive).
Take `O=C(c1ccncc1)C12CN3CN(CN(C3)C1)C2`: the cell count stood at 459 and the inhibition is 4.5% (inactive).
In the same order, the values of `CCOc1ccc(-n2c(O)c(C=NCCN(CC)CC)c(=O)[nH]c2=O)cc1` are 411 and -1.5% (inactive).
For `COc1ccc(OC)c(N2C(=O)NC(=O)C(CCc3ccncc3)(CCc3ccncc3)C2=O)c1`, the inhibition is 1% (inactive) and the cell count was found to be 397.
In the same order, the values of `CC(C)OCCCNC(=O)c1c(N)n(CC2CCCO2)c2nc3ccccc3nc12` (stereo unspecified) are -6.7% (inactive) and 430.
For `COc1ccccc1N1CCN(Cc2c(F)cccc2F)CC1`, the inhibition was -1.1% (inactive) and the cell count is 410.
As to `O=C(c1ccc2nc(-c3ccco3)c(-c3ccco3)nc2c1)N1CCC2(CC1)OCCO2`, the inhibition is -12.6% (inactive) and the cell count is 597.
As to `CC(=NCCCO)c1c(O)n(Cc2ccccc2)c(=O)[nH]c1=O`, the cell count is 374 and the inhibition is -1.2% (inactive).
As to `CCN1c2nc3ccccn3c(=O)c2CC2(C(=O)N(C)C(=O)N(C)C2=O)C1C` (stereo unspecified), the cell count turned out to be 359 and the inhibition was 4.3% (inactive).
As for `Cc1cccc(-n2c(O)c(C=NCCCN3CCOCC3)c(=O)[nH]c2=O)c1C`, the inhibition is -3.5% (inactive) and the cell count is 710.
On to `CCCCn1c(O)c(C(CC)=Nc2cccc(C(=O)O)c2)c(=O)[nH]c1=O`, for which the cell count was determined as 688 and the inhibition was -5.8% (inactive).
As to `O=C(c1cccs1)C1CN2CCC1CC2` (stereo unspecified), the inhibition was -15.9% (inactive) and the cell count was 582.
For `COc1ccc(CCn2c(O)c(C=NCc3cccnc3)c(=O)[nH]c2=O)cc1OC` the same measures were -1.7% (inactive) and 716.
Turning to `O=C(C(Cc1ccccc1)NS(=O)(=O)c1ccc(F)cc1)N1CCC2(CC1)OCCO2` (stereo unspecified), the cell count is 381 and the inhibition is -11.2% (inactive).
Consider `O=C(NCc1ccccn1)c1ccccc1Cl`, for which the cell count was determined as 627 and the inhibition is -0.6% (inactive).
